Data on 16 compounds can be found in PubChem BioAssay (EPA / NIEHS).

Where “and” joins values, the source holds several entries; their conditions need not be identical. Equal entries are not always repeated. Records with an inconclusive call do not appear. Some structures have more than one record in an assay (separate samples or runs), and their calls can disagree. Calls of active or inactive are those of the source. The calls were made as follows, unless noted: active = hit-call score of the fitted dose curve at least 0.9, where 1 is the maximum; inactive = score below 0.9.

Read-out in assay [1]: Monokine induced gamma interferon (MIG), CXCL9 (gene 4283)
Briefly: BSK_3C_MIG: BioMAP Diversity Plus: 3C Assay for Monokine induced gamma interferon (MIG) Biomarker Activity (AID 2283021).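 As to AC50: MIG protein level measured by immunoassay in the treated endothelial cultures.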 Conditions: primary human endothelial cells (HUVEC); actives raise or lower the signal. In short, it runs like this: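 Primary human umbilical vein endothelial cells in the 3C system were exposed to chemical for 24 h, after which MIG was quantified by ELISA. Activity was fitted bidirectionally against DMSO as negative control and baseline.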

In assay [2] the target is human Vitamin D Receptor (VDR), VDR (gene 7421) (UniProt P11473). Briefly: ATG_VDR_TRANS: Attagene TRANS-FACTORIAL HepG2 Assay for human Vitamin D Receptor (VDR) (AID 2283022; active = hit-call score of the fitted dose curve at least 0.9, where 1 is the maximum). In short, it runs like this:
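HepG2 cells were transiently transfected with GAL4-UAS reporter units and a chimeric VDR-Gal4 construct, then dosed for 24 hours. Reporter mRNA was quantified by RT-PCR, fluorescent labeling, HpaI digestion and capillary electrophoresis; gain of signal analysed vs DMSO.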

Assay [3] can be described thus: BSK_3C_SRB: Viability Assessment in the BioMAP Diversity Plus: 3C Assay (AID 2283023).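 Also: fitted both ways against DMSO so a hit may be signal rise or drop.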 Conditions: primary human endothelial cells (HUVEC). The method, boiled down:
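Human umbilical vein endothelial cells in the 3C system, treated 24 h. Total protein measured by 0.1% sulforhodamine B staining after 10% TCA fixation, read at 560 nm; bidirectional fit versus DMSO.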

Read-out in assay [4]: Matrix Metallopeptidase 1 (MMP1), MMP1 (gene 4312)
Briefly: BSK_BE3C_MMP1: BioMAP Diversity Plus: BE3C Assay for Matrix Metallopeptidase 1 (MMP1) Biomarker Activity (AID 2283024). Particulars: primary human bronchial epithelial cells; actives raise or lower the signal. In short, it runs like this:
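Primary human bronchial epithelial cells were dosed with test chemicals, and MMP1 levels were measured by ELISA 24 h later. Data were fitted bidirectionally against DMSO as the negative control and activity baseline.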

The nature of assay [5]: BSK_3C_Vis: BioMAP Diversity Plus: 3C Assay for Morphology Visualization (AID 2283025).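 Also: fitted both ways so gain or loss versus DMSO counts.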 Particulars: primary human endothelial cells (HUVEC). In short, it runs like this:
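Human umbilical vein endothelial cells in the 3C system were imaged by light microscopy 24 h after chemical dosing to record cell morphology. Activity was fitted bidirectionally against DMSO as negative control and baseline; the endpoint serves as a background control.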

Read-out in assay [6]: Pselectin, SELP (gene 6403)
Briefly: BSK_4H_Pselectin: BioMAP Diversity Plus: 4H Assay for Pselectin Biomarker Activity (AID 2283026). Particulars: primary human endothelial cells (HUVEC); actives raise or lower the signal. In short, it runs like this:
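Primary human umbilical vein endothelial cells were exposed to test chemical for 24 h, then cell-surface P-selectin was quantified by ELISA. Activity was fitted bidirectionally against DMSO as negative control and baseline.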

A short description of assay [7]: BSK_4H_SRB: Viability Assessment in the BioMAP Diversity Plus: 4H Assay (AID 2283027).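 Also: cells exposed to compound for 24 h before staining.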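 As to AC50: curves fitted both ways versus DMSO so AC50 may be loss or gain.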 Particulars: primary human endothelial cells (HUVEC). In short, it runs like this:
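Human umbilical vein endothelial cells, 24 h after chemical dosing; total protein measured by 0.1% sulforhodamine B staining after 10% TCA fixation, read at 560 nm. Bidirectional fitting against DMSO.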

A short description of assay [8]: BSK_BE3C_SRB: Viability Assessment in the BioMAP Diversity Plus: BE3C Assay (AID 2283028).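 As to AC50: fitted both ways so AC50 may mark signal gain or loss versus DMSO.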 Particulars: primary human bronchial epithelial cells. In short, it runs like this:
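Human bronchial epithelial primary cells in confluent culture, 24 h after chemical dosing; total protein by 0.1% SRB staining after 10% TCA fixation, read at 560 nm. Bidirectional fitting versus DMSO baseline.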

Read-out in assay [9]: Thrombomodulin, THBD (gene 7056)
Briefly: BSK_3C_Thrombomodulin: BioMAP Diversity Plus: 3C Assay for Thrombomodulin Biomarker Activity (AID 2283029). Particulars: primary human endothelial cells (HUVEC); actives raise or lower the signal. In short, it runs like this: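 Primary human umbilical vein endothelial cells (3C system) were exposed to chemical for 24 h, then thrombomodulin levels were measured by ELISA. Activity was fitted bidirectionally against the DMSO negative control as baseline.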

Read-out in assay [10]: Urokinase-type plasminogen activator receptor (uPAR), PLAUR (gene 5329)
Briefly: BSK_4H_uPAR: BioMAP Diversity Plus: 4H Assay for Urokinase-type plasminogen activator receptor (uPAR) Biomarker Activity (AID 2283030). Particulars: primary human endothelial cells (HUVEC); actives raise or lower the signal. The method, boiled down: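 Human umbilical vein endothelial cells in the 4H system, 24 h after chemical dosing. Cell-surface uPAR measured by ELISA, fitted in both directions versus DMSO; cytotoxicity checked by SRB total protein in parallel cultures.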

human Vitamin D Receptor (VDR), VDR (gene 7421), sequence (P11473 whole entry, looked up, the tested form may be a part): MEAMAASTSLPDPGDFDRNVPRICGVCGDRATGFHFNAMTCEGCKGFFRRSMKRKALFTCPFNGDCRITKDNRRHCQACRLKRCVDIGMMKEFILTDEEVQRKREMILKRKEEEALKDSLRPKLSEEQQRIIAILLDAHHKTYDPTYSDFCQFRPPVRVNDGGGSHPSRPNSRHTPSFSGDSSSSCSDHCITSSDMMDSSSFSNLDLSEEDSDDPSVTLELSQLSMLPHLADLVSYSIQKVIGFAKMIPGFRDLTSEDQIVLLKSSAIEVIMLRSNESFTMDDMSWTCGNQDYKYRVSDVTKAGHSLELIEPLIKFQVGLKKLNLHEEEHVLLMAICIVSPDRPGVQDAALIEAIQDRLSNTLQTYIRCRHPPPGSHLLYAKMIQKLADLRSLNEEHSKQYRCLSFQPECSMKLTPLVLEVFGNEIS

What is called AC50 is the midpoint of the concentration-response curve, whichever way the signal moves. Turning to `Clc1ccc(C(c2ccccc2Cl)C(Cl)(Cl)Cl)cc1` (stereo not given), the AC50 was 21.5 µM (active) in assay [1]; 16.1 µM (active) in [3]; 26.4 µM (active) in assay [5]; 19.1 µM (active) in assay [6]; 19.5 µM (active) in [7]; 21.2 µM (active) in assay [10]. Moreover, the outcome in [2], in assay [4], in assay [8] and in assay [9] was inactive.

In the case of `COc1ccc(O)c(C(C)(C)C)c1`, the outcome in assay [1], in assay [2], in [3], in [4], in [5] and in assay [6] was inactive. Also, the result in [7], in [8], in assay [9] and in assay [10] was inactive.

`Oc1c(Cl)c(Cl)c(Cl)c(Cl)c1Cl`: the AC50 in assay [1] was 34.5 µM (active); in [2] it was 9.71 µM (active); in assay [3], 15.4 µM (active) and 13 µM (active); in [4] it was 26.1 µM (active); in [5] it was 14.1 µM (active); in assay [6], 8.49 µM (active) and 9.69 µM (active). Besides, the AC50 in assay [7] was 10.2 µM (active) and 9.07 µM (active); in assay [8], 4.33 µM (active) and 28.2 µM (active); in assay [9] it was 20 µM (active); in [10], 5.58 µM (active) and 9.79 µM (active). Moreover, the result in assay [1], in [2], in assay [4], in assay [5] and in assay [9] was inactive.

Turning to `CCC(C)(CC)c1cc(NC(=O)c2c(OC)cccc2OC)on1`, the result in assay [1], in [2], in assay [3], in [4], in assay [5] and in assay [6] was inactive. The outcome in [7], in [8], in [9] and in assay [10] was inactive.

With `Cc1cc(-c2ccc(N)c(C)c2)ccc1N`, the result in assay [1], in assay [2], in [3], in assay [4], in assay [5] and in [6] was inactive. The outcome in [7], in [8], in assay [9] and in assay [10] was inactive.

As to `CN(C)CCO`, the result in assay [1], in [2], in [3], in assay [4], in assay [5] and in [6] was inactive. The outcome in [7], in [8], in [9] and in [10] was inactive.

As to `Sc1ccccc1`, the result in assay [1], in assay [2], in [3], in assay [4], in [5] and in [6] was inactive. Further, the result in assay [7], in assay [8], in assay [9] and in [10] was inactive.

As to `CCSC(=O)N(CC)C1CCCCC1`, the result in assay [1], in [2], in assay [3], in [4], in assay [5] and in [6] was inactive. The outcome in assay [7], in assay [8], in [9] and in [10] was inactive.

For `ClC1=C(Cl)[C@]2(Cl)[C@@H]3[C@@H]4C[C@@H]([C@H]5O[C@@H]45)[C@@H]3[C@@]1(Cl)C2(Cl)Cl`, the result in assay [1], in [2], in assay [4], in assay [6], in assay [7] and in assay [8] was inactive. Also, the outcome in assay [9] and in assay [10] was inactive. Further, the results for the AC50 in assay [3] and in assay [5] were 12.5 µM (active) and 13.7 µM (active), respectively.

As for `C=CC(=O)NCNC(=O)C=C`, the outcome in assay [1], in assay [2], in [3], in [4], in assay [5] and in assay [6] was inactive. The result in assay [7], in assay [8], in assay [9] and in [10] was inactive.

For `O=S(=O)(O)C(F)(F)C(F)(F)C(F)(F)C(F)(F)F`, the outcome in assay [1], in [2], in assay [3], in assay [4], in [5] and in assay [6] was inactive. For the same compound, the outcome in [7], in assay [8], in [9] and in [10] was inactive.

Take `CC#Cc1cc(C)nc(Nc2ccccc2)n1`: the outcome in assay [1], in assay [2], in assay [3], in assay [4], in assay [5] and in [6] was inactive. Moreover, the result in assay [7], in assay [8], in assay [9] and in [10] was inactive.

Turning to `Cc1ccccc1CO[C@@H]1C[C@@]2(C(C)C)CC[C@]1(C)O2`, the outcome in assay [1], in assay [2], in assay [4], in assay [5], in [6] and in [7] was inactive. For the same compound, the outcome in [8], in assay [9] and in [10] was inactive. In assay [3], the AC50 is 31.3 µM (active).

In the case of `Clc1ccc(Cl)cc1`, the result in [1], in assay [2], in assay [3], in assay [4], in [5] and in assay [6] was inactive. Besides, the result in assay [7], in assay [8], in assay [9] and in [10] was inactive.

In the case of `CCOP(=S)(OCC)SCSC(C)(C)C`, the result in [1], in assay [2], in assay [3], in assay [4], in assay [5] and in assay [6] was inactive. Besides, the outcome in assay [7], in [8], in assay [9] and in assay [10] was inactive.

As to `CC(C)(O)C(=O)Nc1ccc([N+](=O)[O-])c(C(F)(F)F)c1`, the result in assay [1], in assay [2], in assay [3], in [4], in assay [5] and in [6] was inactive. Further, the result in [7], in [8], in [9] and in assay [10] was inactive.
